Measured values from PubChem BioAssay (EPA / NIEHS).
“And” between values parts separate entries of the source, which are not always exact repeats. Identical values can stand only once. The source made the active and inactive calls. Rule for the calls: active = hit-call score of the fitted dose curve at least 0.9, where 1 is the maximum; inactive = score below 0.9.

Read-out: not listed separately
Assay: BSK_3C_Vis: BioMAP Diversity Plus: 3C Assay for Morphology Visualization (AID 2283025);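 note: fitted both ways so gain or loss versus DMSO counts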;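 for AC50: light microscopy image of cell morphology used as background control; cells imaged 24 h after dosing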
Settings: primary human endothelial cells (HUVEC)
Summary of the method: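 Light-microscopy visualization of HUVEC cultures at 24 h post-treatment, with DMSO as baseline for bidirectional fitting.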

Compound	AC50	outcome
CC(C)(C)c1cc(CCC(=O)NCCCCCCNC(=O)CCc2cc(C(C)(C)C)c(O)c(C(C)(C)C)c2)cc(C(C)(C)C)c1O	3.25 µM (active)	–
O=C(c1ccccc1)c1ccc(O)cc1O	–	inactive
Cc1cc(C)c(O)c(C(C)(C)C)c1	14.9 µM (active)	–
Cc1cnccn1	–	inactive
O=C=Nc1cccc2c(N=C=O)cccc12	–	inactive
O=C=NCc1cccc(CN=C=O)c1	–	inactive
Nc1cc([N+](=O)[O-])cc(Cl)c1O	–	inactive
O=C1c2c(O)ccc(Nc3ccc(CCO)cc3)c2C(=O)c2c([N+](=O)[O-])ccc(O)c21	15.4 µM (active)	–
CCOC(C=C(C)CCC=C(C)C)OCC	37.1 µM (active)	–
CCN(CC)c1ccc2c(c1)Oc1cc(N(CC)CC)ccc1C21OC(=O)c2ccccc21	19.9 µM (active)	–

Read-out: Pselectin, SELP (gene 6403)
Assay: BSK_4H_Pselectin: BioMAP Diversity Plus: 4H Assay for Pselectin Biomarker Activity (AID 2283026)
Settings: primary human endothelial cells (HUVEC); actives raise or lower the signal
Summary of the method: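 ELISA of surface P-selectin on HUVEC, 24 h after dosing, with parallel SRB staining (0.1% after 10% TCA fixation, 560 nm) for overt cytotoxicity. Activity fitted in both directions relative to DMSO.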

Compound	AC50	outcome
CCN=C1C=CC(=C(c2ccc(N(CC)CC)cc2)c2ccc(N(CC)CC)cc2)c2ccccc21	1.46 µM (active) and 957 nM (active)	–
OCC(O)CC(F)(F)C(F)(F)C(F)(F)C(F)(F)F (configuration not stated)	–	inactive
C=CC(=O)OCC(F)(F)C(F)(F)C(F)(F)COC(=O)C=C	11.2 µM (active) and 8.07 µM (active)	–
FC(F)(F)C(F)(F)C(F)(F)C(F)(F)C(F)(F)C(F)(F)C(F)(F)CCI	–	inactive
CC(C)(C)c1cc(CCC(=O)NCCCCCCNC(=O)CCc2cc(C(C)(C)C)c(O)c(C(C)(C)C)c2)cc(C(C)(C)C)c1O	–	inactive
OCC(F)(F)C(F)(F)C(F)(F)C(F)(F)C(F)(F)C(F)(F)CO	–	inactive
O=C(c1ccccc1)c1ccc(O)cc1O	–	inactive
Cc1cc(C)c(O)c(C(C)(C)C)c1	20 µM (active)	–
Cc1cnccn1	–	inactive
O=C=Nc1cccc2c(N=C=O)cccc12	–	inactive
O=C(O)CCC(F)(F)C(F)(F)C(F)(F)C(F)(F)C(F)(F)C(F)(F)C(F)(F)F	–	inactive
COC(F)(C(F)F)C(F)(F)F (configuration not stated)	–	inactive
CCOC(=O)CC(=O)C(F)(F)C(F)(F)F	–	inactive
OC(O)C(F)(F)C(F)(F)F	–	inactive
OCCCC(F)(F)C(F)(F)C(F)(F)C(F)(F)C(F)(F)C(F)(F)C(F)(F)C(F)(F)F	32.3 µM (active) and 24.1 µM (active)	–
CO[Si](C)(CCC(F)(F)C(F)(F)C(F)(F)C(F)(F)C(F)(F)C(F)(F)F)OC	–	inactive

Compound	AC50	outcome
O=C=NCc1cccc(CN=C=O)c1	–	inactive
Nc1cc([N+](=O)[O-])cc(Cl)c1O	–	inactive
C=CC(=O)OCCC(F)(F)C(F)(F)C(F)(F)C(F)(F)F	–	inactive
NCC(F)(F)C(F)(F)C(F)(F)C(F)(F)C(F)(F)C(F)(F)C(F)(F)C(F)(F)F	–	inactive
OCC(F)(F)C(F)(F)C(F)(F)CO	–	inactive
O=S(=O)(O)CCC(F)(F)C(F)(F)C(F)(F)C(F)(F)C(F)(F)C(F)(F)C(F)(F)C(F)(F)F	–	inactive
O=C1c2c(O)ccc(Nc3ccc(CCO)cc3)c2C(=O)c2c([N+](=O)[O-])ccc(O)c21	20 µM (active)	–
CCOC(C=C(C)CCC=C(C)C)OCC	30.2 µM (active)	–
NC(=O)C(F)(F)C(F)(F)C(F)(F)F	–	inactive
CCN(CC)c1ccc2c(c1)Oc1cc(N(CC)CC)ccc1C21OC(=O)c2ccccc21	–	inactive
O=S(=O)(OCC(F)(F)F)C(F)(F)C(F)(F)C(F)(F)C(F)(F)F	–	inactive
OCCCCC(F)(F)C(F)(F)C(F)(F)C(F)(F)F	–	inactive
O=C(O)CCC(F)(F)C(F)(F)C(F)(F)F	–	inactive
O=C(O)C(F)(F)OC(F)(F)C(F)(F)OC(F)(F)C(F)(F)OC(F)(F)F	–	inactive
C[Si](Cl)(Cl)CCC(F)(F)C(F)(F)C(F)(F)C(F)(F)C(F)(F)C(F)(F)F	–	inactive

Read-out: not listed separately
Assay: BSK_4H_SRB: Viability Assessment in the BioMAP Diversity Plus: 4H Assay (AID 2283027);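 note: cells exposed to compound for 24 h before staining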;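 for AC50: curves fitted both ways versus DMSO so AC50 may be loss or gain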
Settings: primary human endothelial cells (HUVEC)
Summary of the method: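 Cytotoxicity read-out in primary human endothelial cells: after 24 h compound exposure, cells were TCA-fixed (10%), stained with 0.1% SRB and absorbance taken at 560 nm. Values fitted in both directions relative to DMSO.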

Compound	AC50	outcome
CCN=C1C=CC(=C(c2ccc(N(CC)CC)cc2)c2ccc(N(CC)CC)cc2)c2ccccc21	1.76 µM (active) and 1.74 µM (active)	–
OCC(O)CC(F)(F)C(F)(F)C(F)(F)C(F)(F)F (configuration not stated)	–	inactive
C=CC(=O)OCC(F)(F)C(F)(F)C(F)(F)COC(=O)C=C	25 µM (active) and 33.8 µM (active)	–
FC(F)(F)C(F)(F)C(F)(F)C(F)(F)C(F)(F)C(F)(F)C(F)(F)CCI	–	inactive
CC(C)(C)c1cc(CCC(=O)NCCCCCCNC(=O)CCc2cc(C(C)(C)C)c(O)c(C(C)(C)C)c2)cc(C(C)(C)C)c1O	–	inactive
OCC(F)(F)C(F)(F)C(F)(F)C(F)(F)C(F)(F)C(F)(F)CO	–	inactive
O=C(c1ccccc1)c1ccc(O)cc1O	–	inactive
Cc1cc(C)c(O)c(C(C)(C)C)c1	29.5 µM (active)	–
Cc1cnccn1	–	inactive
O=C=Nc1cccc2c(N=C=O)cccc12	–	inactive
O=C(O)CCC(F)(F)C(F)(F)C(F)(F)C(F)(F)C(F)(F)C(F)(F)C(F)(F)F	–	inactive
COC(F)(C(F)F)C(F)(F)F (configuration not stated)	–	inactive
CCOC(=O)CC(=O)C(F)(F)C(F)(F)F	–	inactive
OC(O)C(F)(F)C(F)(F)F	–	inactive
OCCCC(F)(F)C(F)(F)C(F)(F)C(F)(F)C(F)(F)C(F)(F)C(F)(F)C(F)(F)F	11.1 µM (active) and 20.8 µM (active)	–
CO[Si](C)(CCC(F)(F)C(F)(F)C(F)(F)C(F)(F)C(F)(F)C(F)(F)F)OC	–	inactive

Compound	AC50	outcome
O=C=NCc1cccc(CN=C=O)c1	–	inactive
Nc1cc([N+](=O)[O-])cc(Cl)c1O	–	inactive
C=CC(=O)OCCC(F)(F)C(F)(F)C(F)(F)C(F)(F)F	–	inactive
NCC(F)(F)C(F)(F)C(F)(F)C(F)(F)C(F)(F)C(F)(F)C(F)(F)C(F)(F)F	–	inactive
OCC(F)(F)C(F)(F)C(F)(F)CO	–	inactive
O=S(=O)(O)CCC(F)(F)C(F)(F)C(F)(F)C(F)(F)C(F)(F)C(F)(F)C(F)(F)C(F)(F)F	–	inactive
O=C1c2c(O)ccc(Nc3ccc(CCO)cc3)c2C(=O)c2c([N+](=O)[O-])ccc(O)c21	31.3 µM (active)	–
CCOC(C=C(C)CCC=C(C)C)OCC	31 µM (active)	–
NC(=O)C(F)(F)C(F)(F)C(F)(F)F	–	inactive
CCN(CC)c1ccc2c(c1)Oc1cc(N(CC)CC)ccc1C21OC(=O)c2ccccc21	–	inactive
O=S(=O)(OCC(F)(F)F)C(F)(F)C(F)(F)C(F)(F)C(F)(F)F	–	inactive
OCCCCC(F)(F)C(F)(F)C(F)(F)C(F)(F)F	–	inactive
O=C(O)CCC(F)(F)C(F)(F)C(F)(F)F	–	inactive
O=C(O)C(F)(F)OC(F)(F)C(F)(F)OC(F)(F)C(F)(F)OC(F)(F)F	–	inactive
C[Si](Cl)(Cl)CCC(F)(F)C(F)(F)C(F)(F)C(F)(F)C(F)(F)C(F)(F)F	–	inactive
